S1P3 antag: S1P3 (human) receptor antagonism. Q99500. CHO S1P3 NFAT-BLA reporter, FRET fluorescence, antagonist mode. inhibition, % at 4.98 µM. actives 0.27% (n = 170,000). AID 485;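 active = inhibition above the plate cutoff, the mean inhibition of test wells on that plate plus 3 SD, cut at about 28% in these data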;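 also: cells challenged with S1P at its EC80 of 0.8 µM; blue over green emission ratio from cleaved BLA substrate after 4 h stimulation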
Target sequence (Q99500 whole entry, looked up): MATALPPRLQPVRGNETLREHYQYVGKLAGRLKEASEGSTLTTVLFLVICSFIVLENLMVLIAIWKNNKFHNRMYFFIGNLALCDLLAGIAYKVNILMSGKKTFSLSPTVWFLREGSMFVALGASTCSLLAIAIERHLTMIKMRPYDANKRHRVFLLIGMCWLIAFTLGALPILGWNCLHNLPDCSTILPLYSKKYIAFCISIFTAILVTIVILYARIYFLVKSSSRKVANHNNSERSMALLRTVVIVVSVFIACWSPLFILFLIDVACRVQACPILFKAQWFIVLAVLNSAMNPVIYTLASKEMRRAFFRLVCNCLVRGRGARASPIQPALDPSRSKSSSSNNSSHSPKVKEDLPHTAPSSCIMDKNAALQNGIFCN
KCC2 mod: modulators of human KCC2 chloride dependent transport. Q9H2X9. AID 1456. actives 2.2% (n = 190,000). KCC2 cells, thallium flux FluoZin-2 fluorescence. B-score of Tl+ flux slope (higher = more flux/activation; lower = inhibition) at 10 µM;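 active = thallium flux slope and its plate-corrected score both differing from the plate sample mean at a set confidence after two filtering rounds, in either direction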;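 also: slope of fluorescence scaled to starting intensity during 10 to 20 s after thallium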
EP2 mod: modulators of human EP2 prostaglandin E2 receptor; P43116; EP2-expressing cells, cAMP HTRF FRET, PGE2 co-stimulation; induction, % at 25 µM; actives 0.83% (n = 260,000);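 active = compounds whose cAMP rise, as percent of the full-agonist control response, exceeds 60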;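 also: rat C6 glioma line stably carrying human EP2 under a CMV promoter; the protocol text gives 20 µM as final concentration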
EP2 antag: blocks the human prostaglandin E2 receptor EP2 | actives 0.52% (n = 260,000) | inhibition, % at 25 µM | C6 glioma cells expressing human EP2, cAMP TR-FRET; cells stimulated with saturating PGE2 | P43116;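 active = percent inhibition above 40 after rounding to a whole number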;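 also: rat C6 glioma host cells with rolipram phosphodiesterase inhibitor present; the protocol text gives 20 µM as final concentration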
A number is an active result; i = inactive; nt = no result shown; ! = not active in a repeat. Most compounds without a hit are left out; they make up all but 3.1% or so of the library.

SMILES | S1P3 antag | KCC2 mod | EP2 mod | EP2 antag
CCOC(=O)c1sc2ccccc2c1OC(=O)c1ccccc1 | nt | i | 65 | i
CCCC(c1nnnn1C(C)(C)C)N(Cc1ccccc1OC)Cc1cc2cc(C)ccc2[nH]c1=O (configuration not stated) | nt | nt | 71.7 | i
COC(=O)c1ccccc1NC(=O)C12CC3CC(C1)CC(n1cnc(Cl)n1)(C3)C2 | nt | i | 62.2 | i
COc1cc(/C=C(\CC(=O)O)c2nc3ccccc3s2)cc(OC)c1O | i | i | i | i
CCn1c(C(NC(=O)c2ccc(Cl)cc2Cl)C(C)C)n[nH]c1=S (configuration not stated) | nt | nt | i | i
Nc1ccc(N2CCCC2)cc1 | nt | nt | i | 68.3
Cc1ccc2nc(-c3ccc(NS(C)(=O)=O)cc3)cc(-c3ccccc3)c2c1 | nt | nt | i | i
S=C1SCN(C2CCCCCCCCCCC2)CN1C1CCCCCCCCCCC1 | nt | nt | i | 41
Cc1cccc(C(=O)NC(=S)NNC(=O)c2ccccc2Cl)c1 | i | 40.1 | i | i
CCCn1c(C)nc2c(c1=O)c1nc3ccccc3nc1n2CCc1ccccc1 | i | i | nt | nt
COc1ccc(N2C(=O)C(Cl)=C(Oc3cccc(OC)c3)C2=O)cc1 | i | i | i | 100.4
COc1cc(C2C(C(C)=O)=C(O)C(=O)N2CC2CCCO2)ccc1O (configuration not stated) | nt | nt | i | i
Nc1cc(-c2ccco2)nn(CC(=O)Nc2ccc(F)c(Cl)c2)c1=O | nt | nt | i | i
CCOC(=O)c1ccc(NC(=S)NC(=O)COc2ccccc2)cc1 | i | 17.5 | i | i
Cc1cc(C)n2nc(C(=O)Nc3cccc(Cl)c3C)cc2n1 | nt | nt | i | i
CC(/C=C1\SC(=S)N(c2ccc(C(=O)O)cc2)C1=O)=C\c1ccccc1 | i | i | i | i
Cc1cccc(NC(=O)CSc2nc3cc4c(cc3cc2C#N)OCCO4)c1C | nt | nt | i | i
O=C(O)CNC(=O)[C@H]1NC(C(F)(F)F)(C(F)(F)F)OC1(C(F)(F)F)C(F)(F)F | nt | nt | i | 42.1
Cc1cccc(C)c1N(CC(=O)N1CCN(C)CC1)S(C)(=O)=O | i | i | 63.6 | i
Cc1cc2cc3c(cc2nc1SCC(=O)c1ccccc1)OCO3 | nt | nt | 70.3 | i
Fc1ccc2nc(Nc3nc4c(F)cc(F)cc4s3)sc2c1 | i | 17 | i | i
Cc1cc(C2(c3ccc(O)c(C)c3)C(=O)Nc3ccccc32)ccc1O | nt | i | 61.4 | i
O=C1/C(=C/c2ccncc2)SC(=S)N1Cc1ccccc1 | i | i | i | 44.4
CC(C)c1ccc(-n2cccc2/C=C2/C(=N)N3C=CSC3=NC2=O)cc1 | i | 22 | i | i
COc1ccc2nc(C)cc(SCC(NC(C)=O)C(=O)OC(C)C)c2c1 (configuration not stated) | i | i | i | i
SMILES | S1P3 antag | KCC2 mod | EP2 mod | EP2 antag
Cc1ccn2c(NC3CCCC3)c(-c3cccs3)nc2c1 | i | i | i | i
Cc1cccnc1C1(O)CCN(C(=O)Cn2c3ccccc3c3ccccc32)CC1 | nt | nt | i | nt
Cn1nnc(NC(=O)c2ccc(Cl)cc2)n1 | nt | nt | i | i
CC1(C)CC(=O)C2=C(C1)OC1=C(C(=O)CC(C)(C)C1)C2c1ccc(O)cc1O | i | nt | i | 98.2
Cc1ccc(Oc2nc(-c3ccccc3)ncc2S(=O)(=O)c2ccc(C)cc2)cc1 | nt | i | i | i
Cc1ccc(NC(=S)N(Cc2cc3ccc(C)cc3[nH]c2=O)C2CCCC2)cc1 | nt | nt | i | i
CCC(C)(C)n1nnnc1C(c1cc2cc(C)cc(C)c2[nH]c1=O)N1CCCC1 (configuration not stated) | i | i | i | i
O=C(NC(=S)NCCC1=CCCCC1)c1cncc(Br)c1 | i | 15 | i | i
O=C(NC(=S)N1CCCc2ccccc21)c1ccccc1 | nt | nt | i | i
COc1ccc(-c2noc(-c3cc(Cl)ccc3OC)n2)cc1OC | nt | nt | i | i
CCc1nc(Cl)c(C#N)c2c1CSC(C)(C)C2 | i | i | i | i
COc1cc(C(=O)Nc2nc3ccc(F)cc3s2)cc(OC)c1OC | nt | nt | i | i
CCc1ccc2nc3c(c(C(=O)O)c2c1)CCC3 | i | nt | i | i
O=C(O)CSc1nc2ccccc2c2c1CCCC2 | nt | nt | 88.1 | i
CCC/C(=N/NC(=O)c1cccc(Cl)c1)c1ccccc1 | i | 11.8 | i | i
O=c1c2ccc(Cl)c3c(Cl)ccc(c32)c2nc3ccccc3n12 | nt | nt | i | i
CN(C)S(=O)(=O)c1ccc(NC(=S)NC(=O)c2ccc(Br)o2)cc1 | i | 12.6 | i | i
CC(C)c1nc(SCC(=O)c2ccc(F)cc2)c2ccccc2n1 | i | i | 62.6 | i
COc1ccc(-n2c(COc3ccc4ccccc4c3)nnc2SCC(=O)NCc2ccco2)cc1 | nt | nt | i | i
Cc1nn(C)cc1S(=O)(=O)NCc1nc2ccccc2n1C | nt | nt | i | i
CCOC(=O)CSc1nc2sc3c(c2c(=O)n1C1CCCCC1)CC(C)(C)OC3 | nt | nt | i | i
CCOC(=O)CSc1nnc(-c2cccc(C)c2)o1 | nt | nt | i | i
COc1ccc(CC(=O)N2CCCC(c3ncncc3S(C)(=O)=O)C2)cc1 (configuration not stated) | nt | nt | i | nt
CNc1nc2c(C)cccn2c(=O)c1C=NCc1ccccc1 | nt | i | 61 | nt
Cc1ccc2cc(CN(CCN3CCOCC3)C(=O)Nc3ccc(F)cc3)c(=O)[nH]c2c1 | nt | nt | i | i
SMILES | S1P3 antag | KCC2 mod | EP2 mod | EP2 antag
N=C1/C(=C\c2ccc(SCc3ccccc3)o2)C(=O)N=C2SC=NN12 | i | i | i | i
CCCCC[C@H](O)/C=C/[C@H]1C=CC(=O)[C@@H]1C/C=C\CCCC(=O)O | i | i | 103.5 | i
Cc1ccc2ccccc2c1CSc1nc(N)nc2c1ncn2CC(C)C | nt | nt | i | 56.9
Cc1ccccc1NC(=O)CSc1nc2c(c(-c3ccco3)c1C#N)CCCC2 | 78.7 | i | i | i
CCOC(=O)C(C)Sc1nc(-c2ccccc2)ccc1C#N (configuration not stated) | nt | nt | 62.4 | i
COc1ccc(N/C=C(\C#N)c2nc3ccccc3n2C)c(OC)c1 | nt | nt | 63.0 | i
N/C(=N/O)c1cn([C@H]2O[C@@H](CO)[C@H](O)[C@H]2O)c2ncnc(NO)c12 | nt | nt | i | 47.0
O=C(CNCC1CCCO1)Nc1ccccc1N1CCCCCC1 (configuration not stated) | nt | i | 62 | i
CCc1ccc(C2C(C#N)=C(N)SC(N)=C2C#N)cc1 | i | 7.9 | i | i
COc1ccc(CN(Cc2cnc(N(C)C)nc2)CC2CCCO2)cc1OC (configuration not stated) | nt | nt | i | i
CCCCCCCCCCn1ccc(=N)cc1 | i | i | i | i
FC(F)(F)c1nc2nc(Cl)c(Cl)nc2n1CCCN1CCOCC1 | nt | nt | i | 46
c1ccc2c(c1)nnn2-c1ncnc2sc3c(c12)CCCC3 | nt | nt | i | i
CCCCCCSc1nc2c(c(=O)[nH]c(=O)n2C)n1C | i | i | 64.2 | i
O=C(CCCc1nc2ccccc2s1)N1CCn2c(nnc2C2CC2)C1 | nt | nt | i | i

Bioassay records deposited in PubChem by several laboratories.
